Experimental data taken from the supplement of paper PMC11417369.
± gives the standard deviation of the averaged measurements. Over roughly 25,000 sequences, “ln(normalized median fluorescence intensity)” has its median near 7.9; the highest 2% begin near 11. This is one part of a sample in which the highest values are shown more often than they occur.

system: PfAP2-I AP2 domain 3 (GST-tagged); experiment: gcPBM binding intensity (ln(normalized median fluorescence intensity)); higher = stronger DNA binding
Outline: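 Binding intensity is defined as the maximum Masliner-normalised natural-log median intensity across replicate spots for either probe orientation. It was measured on an Agilent 4 × 180k array of primer-extended double-stranded 36-bp intergenic genomic probes and negative controls, to which GST-tagged P. falciparum DNA-binding domains made in E. coli were applied for 1 h in 1× PBS with 1% milk, 0.2 mg/ml BSA, 0.5% salmon testes DNA and 0.03% Triton X-100. Detection was by Alexa488 anti-GST antibody and scanning at 488 nm.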

In order of falling “gcPBM binding intensity (ln)” value:
1. ATTTATATGCACCATTGTACGTTTTATAAAGTTTGG [XGTACX_site3755]  11.6 ± 0.83
2. ATTGTGCACTTATATGCACACATTTTAGTTTTTTTT [CACACA_site2028]  11.4 ± 0.69
3. TTGTGTGAGCAAGTAGTGCATAATATAAATAAAAAA [GTGCAC_site9802]  11.2 ± 0.54
4. TATATATATATAATAGTGCATAAATAAATATATAAA  11.2 ± 0.45
5. ATATATATTATCATTGTGCACTTATTTATATACCTT  11.1 ± 0.15
6. TTTAGATATATGGTAGTGCATAATAAAAATATAGCC [GTGCAC_site9449]  11.1 ± 0.67
7. CCACGAGAATATATAGTGCATAATAATTTTTTTTTG  11.1 ± 0.4
8. AATAAAAATAATATAGTGCATAATATAAGGAAAAAA  11.1 ± 0.49
9. TTATCATTTGCCATTGTGCACTTATATGCTCACATT  10.97 ± 0.028
10. TTTTTTTTTTTTGAAGTGCATTACTTTTTTTGTATT [GTGCAC_site9811]  11 ± 0.44
11. AGTAATAGTTTGTGCACACTCAAGTATATCATAGAT [CACACA_site6082]  11 ± 0.23
12. ATATATATATATATAGTGCATAATGTTTTAATAGAT  11 ± 0.33
13. TGTATATATTTGTGCACACCAAAGTTTGATTTTATT [CACACA_site1860]  10.9 ± 0.099
14. AGTAATAGTTTGTGCACACTCAAGTATATCATATAT [CACACA_site4034]  10.9 ± 0.24
15. TTTCTAGTTACAAGAGTGCATAATATATAAAAATAA [GTGCAC_site9874]  10.9 ± 0.56
16. TTTTTATTTTCATATGTGCACTTATATATATATATA  10.82 ± 0.099
17. TAAGTAATAGTTTGTGCACACTCAAGTATATCATAT [CACACA_site4035]  10.8 ± 0.28
18. TAATAAATGTTATTAGTGCATAATAGATAATATATT  10.8 ± 0.64
19. ATATATATATATATAGTGCATAAAATAAGTTTCTAA  10.8 ± 0.21
20. TATGTATATATTTGTGCACACCAAAGTTTGATTTTA [CACACA_site1861]  10.71 ± 0.014
21. TAAAAAATGATAGAAGTGCATAAAATAATATATATA [GTGCAC_site9904]  10.4 ± 0.13
22. ACATATAATAAAATAGTGCATTGTTAGTTTTATATA  10.4 ± 0.42
23. CACTAAATAAGGAAAGTGCATAAAATAAAGGTTATA [GTGCAC_site9793]  10.4 ± 0.26
24. TAAAAAATTAATAAAGTGCATAAATATTACAATATT  10.3 ± 0.4
25. TATATATATATATAAGTGCATATAAAAATCGTTCGT  10.3 ± 0.11
26. TTTTTGTGCATTGATTGTACTTTCTAGGATTATTAA [XGTACX_site7070]  10.16 ± 0.049
27. ACATTTACAAGGAAAGTGCATATAAGAAAAATAAAA [GTGCAC_site9587]  10.2 ± 0.11
28. GTTGAAATAAAATTAGTGCATATATAAATATATATA  10.2 ± 0.17
29. TATAATAACAATTTAGTGCATATAATAATATTTTAT  10 ± 0.19
30. ATATATAAATAAATAGTGCATTTTAATATTTAACGT  10 ± 0.18
31. CTATGCATTTATAGTGCATGTAAAATATAAGATAAT [TGCATGCA_site71]  9.86 ± 0.085
32. ATAATATTTTATATAGTGCATTTGCTCATTATATAT [GTGCAC_site9528]  9.85 ± 0.45
33. TATATATATATATATGTGCACATTTATTGCCTTTGC  9.76
34. TCTATTAATTAATATACACACATTATATATATATAT [CACACA_site8815]  9.375 ± 0.049
35. ATATTACACATATATGCACACATTGTAGTTATTTAT [CACACA_site8843]  9.34 ± 0.26
36. TTATATTTAGTATATGCACACTTTATGTTTGTTATT [CACACA_site5163]  9.29 ± 0.21
37. TATATATATATGTAATGTACATAAATTTTATACCTT [XGTACX_site6991]  9.27 ± 0.53
38. ATATATATATAGTACGCACACATAGTTGTACATTAA [CACACA_site2787]  9.21 ± 0.13
39. ATAGTAATGCATAAATATATATTATATATATATATA [XGTACX_negctrl_site576]  9.21 ± 0.49
40. TATATATATATCAAGTGTACTTGTGTTTGTAATATT [XGTACX_site8854]  9.165 ± 0.049
41. ATATATATATAAAGTTGTACATTTTTTATTTTTTCA [XGTACX_site7847]  9.09 ± 0.16
42. AGTAGCAAATATTAAGTGCATATTATATAATGTGTA [GTGCAC_site9546]  9.04 ± 0.16
43. AAAAAAAAAAAAAAAAAAAGAAAAGAAAATAGGGTT [GTGCAC_negctrl_site421]  8.96 ± 0.22
44. TATATATCAATATGCACACACAAGAAGTAATTATAA [CACACA_site7487]  8.96 ± 0.22
45. ATTGTTATTTATTGTGTGCGCATTAATACATACATA [GTGCAC_site9982]  8.95 ± 0.41
46. ATTTACCCTTGCCATGCACACTTTTTTATAGAAAAT [CACACA_site5857]  8.95 ± 0.44
47. GGTCTAACAACATGCGCACACACATGAATATTCATA [CACACA_site1539]  8.81 ± 0.49
48. ATATATATATCAACAACACACGATTAACTAAAAAAA [CACACA_site302]  8.8 ± 0.19
49. AATATTATAAATGATACACACTTAAAATACACGCAC [CACACA_site7305]  8.71 ± 0.22
50. CATATTGGTATGCTCATGCACTTTTATTTTGTTATT [GTGCAC_site9553]  8.52 ± 0.53
51. ACCTTATTTAGTTATAGTACACAAAGTATTAAACAT [XGTACX_site8418]  8.46 ± 0.46
52. TTTTTTTTTTATTGTACATGCAAAAAATTCCACACA [TGCATGCA_site279]  8.31 ± 0.32
53. TGTTTTTTTATTTTCACACATAATCCAATTATACAT [CACACA_site6070]  8.22 ± 0.55
54. AAAAGCACCGTTCGTTGTACACTGAAACACTTTTGT [XGTACX_site199]  8.2 ± 0.76
55. TTTTTTTTTTTTGTAATACACACCACTATATGTTAT [CACACA_site1844]  8.15 ± 0.73
56. CTATTATCGGTTCCTACACACAAATATATATGTCTA [CACACA_site3579]  8.1 ± 0.57
57. GTTTATTGATTTATTTGTACTTATATATATATTTCA [XGTACX_site5098]  8.07 ± 0.63
58. TTTTTTATTGTGATACGTATATTATTTTATGATAAA [CACACA_negctrl_site1591]  8.04 ± 0.6
59. CATATGATATGTTATACACACACGTATATATGAATT [CACACA_site3446]  8.03 ± 0.21
60. ATGTAGATATATATATGTACTAATTAGTAGTTTACG [XGTACX_site6275]  8 ± 0.41
61. CATCATAGAGTGGAGTGTACAAATATGTCAACATAT [XGTACX_site2264]  7.99 ± 0.55
62. ACCATATAATTTTTTTGTACATAATGATTTTTTTTT [XGTACX_site1104]  7.99 ± 0.45
63. TGGAAACAATGACACACACACAAAAAAAAAAAAAAA [CACACA_site7494]  7.97 ± 0.56
64. TATCATTTATATATGTGTACTTATTTATTTATTTAT [XGTACX_site7961]  7.96 ± 0.28
65. AAAAAAAAAAGACACACACACACATACACATACATA [CACACA_site7362]  7.96 ± 0.29
66. AAACACACACACAAATGTACATATATATATATATTT [XGTACX_site5090]  7.92 ± 0.51
67. GTTATAACTCAAATATGTACATATTATAAAACATAT [XGTACX_site6693]  7.92 ± 0.47
68. AAAATAATATAAATAATATAAGTGAGCATATATATA [TGCATGCA_negctrl_site527]  7.92 ± 0.72
69. TATATTTATAAATGAACACACACGCAATTTGAATCG [CACACA_site3370]  7.89 ± 0.49
70. TTTATAGTTTTTAATAGTACACATATTTTTAAGTAT [XGTACX_site5498]  7.89 ± 0.2
71. CATAATACATATAACACACACAATTATACATAAAAT [CACACA_site3233]  7.88 ± 0.33
72. GAACTTTACAACCCAACACACAAAAAAGAAAAGAAA [CACACA_site1717]  7.87 ± 0.46
73. CATTTTGTTTTAAAGTGTACATTATGTAATATAAAA [XGTACX_site647]  7.84 ± 0.43
74. ATTACCAACAGATCTTGTACATATTAAAGCATCTTA [XGTACX_site2361]  7.84 ± 0.57
75. TATATTTAGAGAGAGACACACAAAGGGACTTACACA [CACACA_site2545]  7.82 ± 0.71
76. TTGTTTTGGATTATCACACATATAATATATACTCAT [CACACA_site4780]  7.82 ± 0.68
77. TGTGTATATAAATAATGTACATATATATTTTTTTAT [XGTACX_site7341]  7.79 ± 0.22
78. TTTTTACTATAAGGGGAAAAAAAAAAAAATAATATA [XGTACX_negctrl_site279]  7.78 ± 0.28
79. TATATTATTATATATTGTACTTTTTATATTTGCATT [XGTACX_site2978]  7.72 ± 0.49
80. ATATGTATTTATATATGTTTGATTTTTTTTTTTTTT [TGCATGCA_negctrl_site506]  7.71 ± 0.26
81. ATATTTTCTTTTTAAAGTACATATTTGATTACAATA [XGTACX_site8414]  7.66 ± 0.5
82. GTAATATCAATATAAAGTACACACTATAGTATGTAT [XGTACX_site4714]  7.66 ± 0.49
83. AAAATCAAGTAGTATAAAGTAAGTATCATAAAAATA [CACACA_negctrl_site1554]  7.63 ± 0.59
84. AGTATACATTCATTTTGTACTCAATGATTTGATAAC [XGTACX_site6787]  7.63 ± 0.42
85. AAAAAAAATATACATACATGCATACATAAGTTTCTA [TGCATGCA_site998]  7.55 ± 0.73
86. TTCAATAGGTATAATTGTACTTAATAATATATTGTT [XGTACX_site8363]  7.53 ± 0.42
87. TCAAAATATCCAAAAGAATAAAGAAAAAAAAAAAGA [CACACA_negctrl_site1377]  7.5 ± 0.41
88. TTGTAATTTATTCAAACACACAATTTGGACCTTTTT [CACACA_site1063]  7.45 ± 0.51
89. TATAAGTTGATATATACACACATATATAAATATGTA [CACACA_site7526]  7.4 ± 0.4
90. AACATGTTAAAATAAACACACAGCTAAGGTTTTTTT [CACACA_site157]  7.4 ± 0.69
91. AAGATATCTAAGGAAATTAAACTACCAAAATATATA [TGCATGCA_negctrl_site338]  7.39 ± 0.59
92. CACAAAATAAATTAAACACACAACATCATAGATGTA [CACACA_site4619]  7.21 ± 0.54
93. AAAACAAACAAAAAAAAAAAAAAAAATATCAATCTA [TGCATGCA_negctrl_site203]  7.01 ± 0.52
